Measured values as given in PubChem BioAssay (Tox21).
Values without a mark were called inactive. Results filed as inconclusive are left out. Where a call stands in place of a potency, no number is given. Activity calls are given as the source filed them. Unless noted, calls come from the whole dose curve; as a rule, active = well fitted curve in the direction sought with a large enough effect in the repeat runs; inconclusive = weak or mixed curves; inactive = no such curve, though single readings can be large; an effect the other way counts as inactive or inconclusive.

Columns and labels:
[1] = A CellTox Green Cytotoxicity Assay to monitor cytotoxicity in HepG2 cells - 32 hour (AID 1224883); note: nearly all actives have a fitted effect of over 50% in size; note: potency is the fitted concentration of half-maximal effect
Outline: (§1)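 Using 1536-well format, dye-containing HepG2 suspension was seeded, allowed 5 h at 37 C/5% CO2, dosed by pintool with compounds, positive and negative controls, and imaged for fluorescence across 40 h.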

[2] = A CellTox Green Cytotoxicity Assay to monitor cytotoxicity in HEK293 cells - 8 hour (AID 1224884); note: nearly all actives have a fitted effect of over 35% in size; note: potency is the fitted concentration of half-maximal effect
Outline: (§2)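 Fluorescence intensity, read at 0, 8, 16, 24, 32 and 40 h of compound treatment, reflected dye binding to DNA of dead HEK293 cells; compounds (23 nL, DMSO) were added 5 h after plating cells with reagent.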

[3] = qHTS RealTime-Glo MT Cell Viability Assay in HEK293 cells - 24 hour (AID 1224886); note: nearly all actives have a fitted effect of over 50% in size; note: potency is the fitted concentration of half-maximal effect
Outline: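 Luminescence generated by NanoLuc from substrate produced by living HEK293 cells served as the viability signal. Each value reflects the reading at its stated time point during continuous 40 h compound exposure at 37 C.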

[4] = A CellTox Green Cytotoxicity Assay to monitor cytotoxicity in HepG2 cells - 8 hour (AID 1224890); note: nearly all actives have a fitted effect of over 45% in size; note: potency is the fitted concentration of half-maximal effect
Outline: as §1

[5] = qHTS assay to identify small molecule antagonists of the androgen receptor (AR) signaling pathway using the MDA cell line in the presence of 0.5 nM R1881 - cell viability counter screen (AID 1259242); note: nearly all actives have a fitted effect of over 45% in size
Outline: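 Viability of MDA-kb2 cells was multiplexed with the luciferase AR readout; after 16 hr with compounds and R1881 at 0.5 nM final, CellTiter-Fluor fluorescence was recorded.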

[6] = molecular target: Estrogen receptor (Homo sapiens) (UniProt P03372); test: qHTS assay to identify small molecule antagonists of the estrogen receptor alpha (ER-alpha) signaling pathway using the BG1 cell line in the presence of 0.1 nM 17-beta-estradiol (AID 1259244); note: nearly all actives have a fitted effect of over 50% in size
Outline: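 Estradiol at 0.1 nM (final) stimulates the endogenous ER-alpha of VM7Luc4E2 cells carrying an ERE-driven luciferase; compounds are co-incubated 22 h at 37C and luciferase output quantified by luminescence.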

[7] = qHTS assay to identify small molecule phospholipidosis (PLD) inducers (AID 1259344; active = well fitted curve in the direction sought with a large enough effect; an effect the other way counts as inactive or inconclusive)
Outline: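 Phospholipidosis is scored by imaging LipidTOX-stained pits in HepG2 cells exposed to compound for 24 h at 37 C; pit counts and integrated intensities per well and per cell serve as outputs.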

[8] = qHTS assay to identify small molecule HDAC inhibitors (AID 1259364); note: potency is the fitted concentration of half-maximal effect;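 note: wild-type HCT-116 cells with endogenous class I/II HDAC activity; nearly all actives have a fitted effect of over 45% in size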
Outline: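 Read-out: luminescence of HDAC-Glo I/II reagent, 30 min RT, reflecting class I/II deacetylase activity in whole HCT-116 cells pre-exposed 2 h to DMSO-dissolved compounds.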

[9] = qHTS assay to identify small molecule HDAC inhibitors - cell viability counter screen (AID 1259365); note: series mostly up to about 92 µM; nearly all actives have a fitted effect of over 50% in size
Outline: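 CellTiter-Glo luminescence (30 min, room temperature) reported viability after a 2 h compound exposure at 37 C. Cells: wild-type HCT-116, 1,500 per well, seeded the night before.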

[10] = qHTS assay to identify small molecule antagonists of the sonic hedgehog signaling (Shh) pathway - cell viability counter screen (AID 1259367); note: nearly all actives have a fitted effect of over 55% in size
Outline: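 Cells: 3T3 Gli1-Luc, 2,000/well, 4 hr pre-incubation. Compounds in DMSO, then conditioned medium. Incubation 24 hr, 37C, 5% CO2. CellTiter-Fluor at 23 hr, 1 hr, fluorescence.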

[11] = A CellTox Green Cytotoxicity Assay to monitor cytotoxicity in HepG2 cells - 0 hour (AID 1224882); note: nearly all actives have a fitted effect of over 35% in size
Outline: as §1

[12] = qHTS RealTime-Glo MT Cell Viability Assay in HepG2 cells - 16 hour (AID 1224885); note: nearly all actives have a fitted effect of over 50% in size
Outline: (§3)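 Tox21 10K library screened in qHTS format on HepG2 cells carrying RealTime-Glo reagents. Compounds were added after a 5 h preincubation, and the luminescent signal from continuous culture was measured repeatedly during 40 h treatment.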

[13] = qHTS RealTime-Glo MT Cell Viability Assay in HEK293 cells - 8 hour (AID 1224887); note: nearly all actives have a fitted effect of over 50% in size; note: potency is the fitted concentration of half-maximal effect
Outline: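 Viable HEK293 cells reduce a cell-permeant prosubstrate; the product diffuses out and is consumed by NanoLuc in the medium to give light. Compounds went in after a 5 h incubation and plates were read over the treatment course.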

[14] = A CellTox Green Cytotoxicity Assay to monitor cytotoxicity in HEK293 cells - 16 hour (AID 1224888); note: nearly all actives have a fitted effect of over 35% in size
Outline: as §2

[15] = qHTS RealTime-Glo MT Cell Viability Assay in HepG2 cells - 0 hour (AID 1224889); note: nearly all actives have a fitted effect of over 50% in size
Outline: as §3

[16] = qHTS assay to identify small molecule antagonists of the estrogen receptor alpha (ER-alpha) signaling pathway using the BG1 cell line in the presence of 0.1 nM 17-beta-estradiol - cell viability counter screen (AID 1259241); note: nearly all actives have a fitted effect of over 40% in size
Outline: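 Cytotoxicity counter-screen: live-cell protease activity measured by fluorescence (30 min reagent step) in the same wells. Cells were VM7Luc4E2 with endogenous ER-alpha and ERE-driven luciferase, treated 22 hr at 37C alongside 0.1 nM 17beta-estradiol final.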

[17] = qHTS assay to identify small molecule agonists of the sonic hedgehog signaling (Shh) pathway (AID 1259368; calls by dose curve; note: nearly all actives have a fitted effect of over 15% in size; note: potency is the fitted concentration of half-maximal effect)
Outline: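 A Gli1 transcriptional response element controlled firefly luciferase in 3T3Gli1-Luc cells. Compounds and a positive control were added 4 hr after plating, and cells were incubated a further 24 hr at 37 C before luminescence detection.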

[18] = A CellTox Green Cytotoxicity Assay to monitor cytotoxicity in HEK293 cells - 32 hour (AID 1224881); note: nearly all actives have a fitted effect of over 40% in size; note: potency is the fitted concentration of half-maximal effect
Outline: as §2

[19] = qHTS assay to identify small molecule agonists of the sonic hedgehog signaling (Shh) pathway - cell viability counter screen (AID 1259366); note: nearly all actives have a fitted effect of over 50% in size
Outline: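 Cytotoxicity counter screen: CellTiter-Fluor reagent added after 23 h compound exposure, then 1 h at 37C and fluorescence read. Cells were 3T3 Gli1-Luc, seeded 2,000 per well and dosed 4 h post-plating.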

[20] = molecular target: Androgen receptor (Homo sapiens) (UniProt P10275); test: qHTS assay to identify small molecule antagonists of the androgen receptor (AR) signaling pathway using the MDA cell line in the presence of 0.5 nM R1881 (AID 1259243)
Outline: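 Reporter cells cultured without CO2 receive test chemicals, then 0.5 nM R1881 final; after 16 hr at 37C, ONE-Glo is added and light output recorded.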

Chain of Estrogen receptor (Homo sapiens) (P03372 whole entry, looked up): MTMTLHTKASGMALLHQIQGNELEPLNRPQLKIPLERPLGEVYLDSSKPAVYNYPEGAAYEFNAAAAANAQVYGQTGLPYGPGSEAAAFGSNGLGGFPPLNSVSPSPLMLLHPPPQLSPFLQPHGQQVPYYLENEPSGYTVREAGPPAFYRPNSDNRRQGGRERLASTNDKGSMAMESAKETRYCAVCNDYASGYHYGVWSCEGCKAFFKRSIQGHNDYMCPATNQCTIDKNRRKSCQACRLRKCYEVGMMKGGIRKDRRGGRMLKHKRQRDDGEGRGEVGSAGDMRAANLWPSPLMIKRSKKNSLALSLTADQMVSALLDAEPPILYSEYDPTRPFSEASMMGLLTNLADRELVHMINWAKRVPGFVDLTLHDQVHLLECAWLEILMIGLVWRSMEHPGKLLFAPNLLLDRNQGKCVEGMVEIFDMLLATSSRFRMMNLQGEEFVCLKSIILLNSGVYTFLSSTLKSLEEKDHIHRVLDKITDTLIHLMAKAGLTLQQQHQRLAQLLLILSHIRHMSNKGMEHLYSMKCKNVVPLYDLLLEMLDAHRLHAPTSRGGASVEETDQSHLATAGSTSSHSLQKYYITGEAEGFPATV
Chain of Androgen receptor (Homo sapiens) (P10275 whole entry, looked up): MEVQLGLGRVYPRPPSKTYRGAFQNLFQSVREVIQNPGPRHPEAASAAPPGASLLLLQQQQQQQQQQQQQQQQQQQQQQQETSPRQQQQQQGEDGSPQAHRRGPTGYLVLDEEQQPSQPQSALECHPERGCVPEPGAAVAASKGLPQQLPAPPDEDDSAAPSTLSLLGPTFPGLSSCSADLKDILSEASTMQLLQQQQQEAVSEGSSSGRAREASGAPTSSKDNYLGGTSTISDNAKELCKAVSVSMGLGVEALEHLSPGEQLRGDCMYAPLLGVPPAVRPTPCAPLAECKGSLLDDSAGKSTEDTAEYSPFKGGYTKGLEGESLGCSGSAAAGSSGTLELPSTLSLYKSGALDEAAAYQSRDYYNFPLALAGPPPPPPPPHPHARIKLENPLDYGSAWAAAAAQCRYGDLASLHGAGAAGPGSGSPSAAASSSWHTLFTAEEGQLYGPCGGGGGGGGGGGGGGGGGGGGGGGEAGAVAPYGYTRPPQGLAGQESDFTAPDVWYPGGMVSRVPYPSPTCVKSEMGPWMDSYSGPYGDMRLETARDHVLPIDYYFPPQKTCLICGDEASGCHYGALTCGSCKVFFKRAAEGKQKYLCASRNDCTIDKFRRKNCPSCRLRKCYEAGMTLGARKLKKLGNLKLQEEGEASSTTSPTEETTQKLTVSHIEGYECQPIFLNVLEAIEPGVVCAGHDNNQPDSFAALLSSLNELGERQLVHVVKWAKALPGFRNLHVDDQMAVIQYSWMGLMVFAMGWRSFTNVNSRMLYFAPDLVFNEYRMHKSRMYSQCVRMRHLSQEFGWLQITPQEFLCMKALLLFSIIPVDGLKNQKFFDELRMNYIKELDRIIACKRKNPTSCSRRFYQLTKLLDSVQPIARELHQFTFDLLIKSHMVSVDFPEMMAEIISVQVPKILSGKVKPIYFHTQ

SMILES: Oc1ccc([C@H]2CNCc3c2ccc(O)c3O)cc1O
- Potency [1]: 26.8 µM (active)
- Potency [2]: 26.8 µM (active)
- Potency [3]: inactive
- Potency [4]: 26.8 µM (active)
- Potency [5]: inactive
- Potency [6]: inactive
- PLD induction [7]: -2.7% [at 7.66 µM]
- Potency [8]: inactive
- Potency [9]: inactive
- Potency [10]: inactive

SMILES: Oc1ccc2[nH]cc(CCCCN3CC=C(c4ccccc4)CC3)c2c1
- Potency [11]: inactive
- Potency [1]: 23.9 µM (active)
- Potency [2]: inactive
- Potency [12]: inactive
- Potency [3]: 19 µM (active)
- Potency [13]: 8.49 µM (active)
- Potency [14]: inactive
- Potency [15]: inactive
- Potency [4]: inactive
- Potency [16]: inactive
- Potency [5]: inactive
- outcome [7]: inactive
- Potency [8]: inactive
- Potency [9]: inactive
- Potency [10]: inactive
- Potency [17]: inactive

SMILES: COc1ccc2[nH]cc(CCN(C(C)C)C(C)C)c2c1
- Potency [18]: inactive
- Potency [11]: inactive
- Potency [2]: inactive
- Potency [12]: inactive
- Potency [3]: inactive
- Potency [13]: inactive
- Potency [15]: inactive
- Potency [4]: inactive
- Potency [5]: inactive
- outcome [7]: inactive
- Potency [8]: inactive
- Potency [9]: inactive
- Potency [19]: inactive
- Potency [10]: inactive

SMILES: C[C@]12Cc3cn[nH]c3C[C@@H]1CC[C@@H]1[C@@H]2CC[C@@]2(C)[C@H]1CC[C@]2(C)O
- Potency [18]: inactive
- Potency [11]: inactive
- Potency [2]: inactive
- Potency [12]: inactive
- Potency [13]: inactive
- Potency [14]: inactive
- Potency [15]: inactive
- Potency [4]: inactive
- Potency [16]: inactive
- Potency [5]: inactive
- Potency [8]: inactive
- Potency [9]: inactive
- Potency [19]: inactive
- Potency [17]: inactive

SMILES: COP(=O)(OC)O/C(=C\Cl)c1cc(Cl)c(Cl)cc1Cl
- Potency [18]: inactive
- Potency [11]: inactive
- Potency [2]: inactive
- Potency [3]: inactive
- Potency [14]: inactive
- Potency [4]: inactive
- Potency [16]: inactive
- Potency [5]: inactive
- Potency [20]: 68.6 µM (active)
- Potency [8]: inactive
- Potency [9]: inactive
- Potency [19]: inactive
- Potency [10]: inactive
- Potency [17]: inactive

SMILES: CCO/N=C(\CC)C1=C(O)CC(c2c(C)cc(C)cc2C)CC1=O (stereo unspecified)
- Potency [18]: inactive
- Potency [11]: inactive
- Potency [2]: inactive
- Potency [12]: inactive
- Potency [14]: inactive
- Potency [5]: inactive
- Potency [6]: inactive
- Potency [8]: inactive
- Potency [9]: inactive
- Potency [19]: inactive
- Potency [10]: inactive
- Potency [17]: inactive

SMILES: Cc1cccc(Cc2cnc[nH]2)c1C
- Potency [18]: inactive
- Potency [2]: inactive
- Potency [12]: inactive
- Potency [3]: inactive
- Potency [13]: inactive
- Potency [14]: inactive
- Potency [16]: inactive
- Potency [5]: inactive
- Potency [6]: inactive
- outcome [7]: inactive
- Potency [8]: inactive
- Potency [9]: inactive
- Potency [19]: inactive
- Potency [10]: inactive
- Potency [17]: inactive

SMILES: Nc1c(Cl)c(Cl)c(Cl)c(Cl)c1Cl
- Potency [18]: inactive
- Potency [2]: inactive
- Potency [12]: inactive
- Potency [3]: inactive
- Potency [15]: inactive
- Potency [5]: inactive
- Potency [8]: inactive
- Potency [9]: inactive
- Potency [19]: inactive
- Potency [10]: inactive
- Potency [17]: inactive

SMILES: CCOP(=S)(OCC)SC(CCl)N1C(=O)c2ccccc2C1=O (stereo unspecified)
- Potency [18]: inactive
- Potency [11]: inactive
- Potency [2]: inactive
- Potency [12]: inactive
- Potency [3]: inactive
- Potency [13]: inactive
- Potency [14]: inactive
- Potency [4]: inactive
- Potency [16]: inactive
- Potency [5]: inactive
- Potency [8]: inactive
- Potency [9]: inactive
- Potency [19]: inactive
- Potency [10]: inactive
- Potency [17]: inactive

SMILES: Nc1ccccc1-c1ccccc1
- Potency [11]: inactive
- Potency [1]: inactive
- Potency [2]: inactive
- Potency [12]: inactive
- Potency [3]: inactive
- Potency [13]: inactive
- Potency [14]: inactive
- Potency [15]: inactive
- Potency [4]: inactive
- Potency [5]: inactive
- Potency [6]: inactive
- Potency [9]: inactive
- Potency [19]: inactive
- Potency [10]: inactive
- Potency [17]: inactive

SMILES: CC(=O)C(Cl)C(=O)N(C)C (stereo unspecified)
- Potency [11]: inactive
- Potency [1]: inactive
- Potency [2]: inactive
- Potency [12]: inactive
- Potency [3]: inactive
- Potency [14]: inactive
- Potency [15]: inactive
- Potency [4]: inactive
- Potency [16]: inactive
- Potency [5]: inactive
- Potency [6]: inactive
- Potency [8]: inactive
- Potency [9]: inactive
- Potency [19]: inactive
- Potency [10]: inactive
- Potency [17]: inactive

SMILES: S=C=NCCc1ccccc1
- Potency [18]: 49.1 µM (active)
- Potency [11]: inactive
- Potency [2]: inactive
- Potency [12]: inactive
- Potency [3]: 49.1 µM (active)
- Potency [14]: inactive
- Potency [15]: inactive
- Potency [4]: inactive
- Potency [5]: inactive
- Potency [20]: 48.7 µM (active)
- Potency [6]: inactive
- Potency [8]: inactive
- Potency [19]: inactive
- Potency [10]: inactive
- Potency [17]: 61.3 µM (active)

SMILES: CC[C@]1(O)CC[C@H]2[C@@H]3CCC4=CCCC[C@@H]4[C@H]3CC[C@@]21C
- Potency [18]: inactive
- Potency [11]: inactive
- Potency [2]: inactive
- Potency [12]: inactive
- Potency [13]: inactive
- Potency [14]: inactive
- Potency [15]: inactive
- Potency [4]: inactive
- Potency [16]: inactive
- Potency [5]: inactive
- outcome [7]: inactive
- Potency [8]: inactive
- Potency [9]: inactive
- Potency [19]: inactive
- Potency [10]: inactive
- Potency [17]: inactive

SMILES: Cc1cc(C2CC2)nc(Nc2ccccc2)n1
- Potency [18]: inactive
- Potency [11]: inactive
- Potency [2]: inactive
- Potency [3]: 24.5 µM (active)
- Potency [13]: 21.9 µM (active)
- Potency [14]: inactive
- Potency [15]: inactive
- Potency [16]: inactive
- Potency [5]: inactive
- Potency [6]: inactive
- Potency [8]: 24.3 µM (active)
- Potency [9]: inactive
- Potency [17]: inactive
